Records with an inconclusive call do not appear. The source made the active and inactive calls. The call rests on the fitted dose curve; in most records, active means well fitted cell-killing curve with a large enough effect; inconclusive means small, poorly fitted or top-dose-only effect, or effect the other way; inactive means no such curve, though single readings can be large or run the other way.
On the % scale 0 is the no-effect control and ±100 the full control effect; potency means the concentration at half of the fitted maximal effect.

In the assay the test system is CASKI. Description: Confirmatory qHTS for gynecologic anti-cancer compounds from libraries of approved drugs and bioactive compounds. Further: nearly all actives have a fitted effect of over 55% in size. As to conditions: gynecologic cancer cell panel viability, ATPlite luminescence, 48 h; series mostly up to 57.6 µM; activity change, negative = viability loss: at the top concentration. The essentials:
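ATP-based luminescent viability (ATPlite) after 48 h drug treatment at 37 °C, 5% CO2, across 57.5 uM–0.977 nM in 1:3 steps. Cells seeded at 1,000 per well 16 h beforehand; IC50 values computed, HEK 293T as selectivity control.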
(In general: qHTS replaces the single test concentration by a dilution series.)
Take `CCc1c2c(nc3ccc(O)cc13)-c1cc3c(c(=O)n1C2)COC(=O)[C@]3(O)CC`: the Potency is 0.153 µM (active).

On to `CC[C@H](Nc1ncnc2nc[nH]c12)c1nc2cccc(F)c2c(=O)n1-c1ccccc1`, for which the activity change, negative = viability loss was -2.62% [at 10.7 µM] (inactive).

On to `CN(C)CCC(CSc1ccccc1)Nc1ccc(S(=O)(=O)NC(=O)c2ccc(N3CCN(Cc4ccccc4-c4ccc(Cl)cc4)CC3)cc2)cc1[N+](=O)[O-]` (stereo not drawn), for which the Potency was 3.85 µM (active).

As for `Nc1ccc(-c2ccc3ncc4ccc(=O)n(-c5cccc(C(F)(F)F)c5)c4c3c2)cn1`, the Potency is 1.93 µM (active).

For the compound `CNc1nc(Nc2ccc(C(=O)N3CCOCC3)cc2OC)ncc1Cl`, the “activity change, negative = viability loss” value is -19.4% (inactive).

As to `NS(=O)(=O)c1ccc(Nc2nc(OCC3CCCCC3)c3[nH]cnc3n2)cc1`, the “activity change, negative = viability loss” value was -5.72% (inactive).

For the compound `CN(c1nccc(=O)[nH]1)C1CCN(c2nc3ccccc3n2Cc2ccc(F)cc2)CC1`, the “activity change, negative = viability loss” value is -4.26% (inactive).

As for `COc1ccc2c(c1)c(CC(=O)O)c(C)n2C(=O)c1ccc(Cl)cc1`, the “activity change, negative = viability loss” value was -4.55% (inactive).

For `CCCCc1oc2ccccc2c1C(=O)c1cc(I)c(OCCN(CC)CC)c(I)c1`, the Potency was 79.4 µM (active).

As to `CC(C)C[C@H](NC(=O)[C@@H](NC(=O)c1cccc(-c2ccccc2)n1)[C@@H](C)O)B(O)O`, the Potency is 0.0611 µM (active).

In the case of `COc1cc(Nc2c(C#N)cnc3cc(OCCCN4CCN(C)CC4)c(OC)cc23)c(Cl)cc1Cl`, the Potency was 24.3 µM (active).

With `CC[C@@]1(O)C(=O)OCc2c1cc1n(c2=O)Cc2cc3cc(O)ccc3nc2-1`, the Potency was 0.243 µM (active).

As to `C[C@]12CCC(=O)C=C1[C@@H]1C[C@@H]1[C@H]1[C@@H]3[C@@H]4C[C@@H]4[C@@]4(CCC(=O)O4)[C@@]3(C)CC[C@@H]12`, the “activity change, negative = viability loss” value is -4.75% (inactive).

Take `O=c1[nH]c(=O)n([C@H]2C[C@H](O)[C@@H](CO)O2)cc1C(F)(F)F`: the Potency was 9.68 µM (active).

For the compound `COc1cc(N2CCC(N(C)C)CC2)ccc1Nc1ncc(Cl)c(Nc2ccccc2P(C)(C)=O)n1`, the Potency is 7.69 µM (active).

With `NC(=O)c1cccc2cn(-c3ccc([C@@H]4CCCNC4)cc3)nc12`, the “activity change, negative = viability loss” value is 1.6% (inactive).

In the case of `OCCNC1CCCc2c1[nH]c1ccc(-c3ccccc3)cc21` (stereo not drawn), the Potency was 30.6 µM (active).

With `Cc1cc(Nc2cc(N3CCN(C)CC3)nc(Sc3ccc(NC(=O)C4CC4)cc3)n2)n[nH]1`, the “activity change, negative = viability loss” value is -30.6% (inactive).

`CN(C)/N=N/c1nc[nH]c1C(N)=O`: the “activity change, negative = viability loss” value is -20.5% (inactive).

With `O=C(Nc1cccnc1)N1CCC(Cc2cccc(Oc3ccc(C(F)(F)F)cn3)c2)CC1`, the Potency was 12.2 µM (active).

Turning to `CNCc1ccc(-c2[nH]c3cc(F)cc4c3c2CCNC4=O)cc1`, the “activity change, negative = viability loss” value is 19.2% (inactive).

Consider `OC[C@H]1O[C@@H](n2cnc3c(=S)nc[nH]c32)[C@H](O)[C@@H]1O`, for which the Potency was 4.85 µM (active).

Turning to `COC(C)(C)CCn1nc(Nc2c(C)cccc2C)c2cnc(Nc3ccc(OCCN4CCCC4)c(F)c3)nc21`, the Potency was 3.43 µM (active).

Turning to `Cc1ccc(C(N)=O)cc1Nc1nccc(-c2cn(C(C)C)c3cnccc23)n1`, the Potency was 17.2 µM (active).

For the compound `COc1cc(N2CCC(N)CC2)ccc1Nc1ncc(Cl)c(-c2c[nH]c3ccccc23)n1`, the Potency was 24.3 µM (active).

Consider `CC(C)(C)C(=O)OCOP(=O)(COCCn1cnc2c(N)ncnc21)OCOC(=O)C(C)(C)C`, for which the “activity change, negative = viability loss” value is -18% (inactive).

Take `Cc1csc(NC(=O)c2sc3nc4c(c(C(F)(F)F)c3c2N)CCC4)n1`: the Potency is 5.44 µM (active).

With `Cc1cc(CN2CCN(c3c(Br)cnc4nc(-c5ccc(N6CCN(C)CC6)cc5)[nH]c34)CC2)no1`, the Potency is 27.3 µM (active).

In the case of `Cc1ccc(C(=O)N(CCCN)C(c2nc3cc(Cl)ccc3c(=O)n2Cc2ccccc2)C(C)C)cc1` (stereo not drawn), the Potency was 27.3 µM (active).

As for `Cc1cnc(Nc2ccc(OCCN3CCCC3)cc2)nc1Nc1cccc(S(=O)(=O)NC(C)(C)C)c1`, the Potency is 19.3 µM (active).

For the compound `COCCOc1nc(-c2ccc(Cl)c(Cl)c2)n(-c2ccc(NC(=O)CCl)cc2)n1`, the “activity change, negative = viability loss” value was 0.971% (inactive).

As to `FC(F)(F)c1ccc(/C=C/c2nc(COc3ccc(CCCCn4ccnn4)cc3)co2)cc1`, the Potency was 0.137 µM (active).

`c1cc(N[C@@H]2CCNC2)nc(-c2cnc3ccc(-c4cn[nH]c4)cn23)c1`: the Potency is 27.3 µM (active).

For the origin of these results see PubChem BioAssay AID1345085 (National Center for Advancing Translational Sciences (NCATS), 2018).
